# Screening results: PubChem BioAssay, National Center for Advancing Translational Sciences (NCATS)
# Hits are enriched below; roughly 11% of the tested compounds scored in any of these assays.
# HEK cytotox = HEK 293 cell cytotoxicity | HEK 293 viability, ATP luminescence (CellTiter-Glo), 48-72 h | Potency, µM (series often up to 115 µM), usual class: inhibitors | 94,000 tested, 6.6% active; also: nearly all actives have a fitted effect of over 60% in size
#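 HEK 293 cells at 250 cells/well were exposed to compounds by pintool transfer for 48 or 72 hr at 37 degree Celsius, 5% CO2. Viability was read as ATP-coupled luminescence with CellTiter-Glo after 10 min at room temperature.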
# FLuc inh-1 = inhibitors of firefly (Photinus pyralis) luciferase. purified P. pyralis luciferase, luminescence, biochemical. Potency, µM (highest dose often 115 µM), most hits filed as inhibitors. 76,000 tested, 2.5% active. AID 1347043; also: nearly all actives have a fitted effect of over 65% in size
# Target sequence (P08659 whole entry, looked up): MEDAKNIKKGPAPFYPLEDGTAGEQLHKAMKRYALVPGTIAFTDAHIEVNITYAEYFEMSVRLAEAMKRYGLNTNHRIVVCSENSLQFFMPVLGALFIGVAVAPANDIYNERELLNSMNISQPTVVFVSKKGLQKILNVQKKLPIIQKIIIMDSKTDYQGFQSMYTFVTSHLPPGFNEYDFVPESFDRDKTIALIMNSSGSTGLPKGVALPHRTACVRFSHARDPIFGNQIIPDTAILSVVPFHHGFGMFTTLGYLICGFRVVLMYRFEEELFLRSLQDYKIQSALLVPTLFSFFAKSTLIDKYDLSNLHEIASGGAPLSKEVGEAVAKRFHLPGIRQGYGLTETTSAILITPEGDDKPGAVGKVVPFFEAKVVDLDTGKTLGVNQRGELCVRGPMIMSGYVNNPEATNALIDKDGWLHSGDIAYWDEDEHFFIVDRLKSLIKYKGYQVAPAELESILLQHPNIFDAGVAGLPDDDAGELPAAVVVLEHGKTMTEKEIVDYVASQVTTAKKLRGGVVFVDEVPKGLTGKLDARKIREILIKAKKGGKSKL
#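 Luminescence read by CCD imager after adding enzyme (10nM final) to wells holding compound, titrated in qHTS. Substrates 10uM each D-luciferin and ATP; buffer 50mM Tris acetate pH 7.5, 10mM Mg acetate, Tween-20, BSA.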
# NIH3T3 tox = cytotoxic compounds in NIH 3T3 cells | NIH 3T3 viability, CellTiter-Glo ATP luminescence, 48-72 h | Potency, µM (doses to about 96.7 µM), most hits filed as inhibitors | 94,000 tested, 4.3% active | AID 1345082; also: nearly all actives have a fitted effect of over 55% in size
#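 Luminescent ATP readout (CellTiter-Glo, 10 min RT) after 48 or 72 hr compound exposure of NIH 3T3 cells seeded at 400 cells/well in 1536-well format; quantitative HTS.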
# NPR1 antag = antagonists of human natriuretic peptide receptor Npr1; P16066; HEK293 hNpr1 GloSensor cGMP, ANP-stimulated luminescence; Potency, µM (series often up to 46.3 µM), most hits filed as inhibitors; 76,000 tested, 1.6% active; AID 1347048; calls by dose curve; also: nearly all actives have a fitted effect of over 60% in size
#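 Compound pre-incubated 30 min at room temperature on GloSensor-loaded HEK293 cells stably carrying hNpr1 and the pGS-40F cGMP biosensor. Stimulation uses hNppA at 0.1 nM final; luminescence is taken at baseline and 20 min post-agonist.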
# FLuc SDR no ATP = stabilizes firefly luciferase without ATP. shares compounds with FLuc inh-1. Purified FLuc-C-HiBiT, Nano-Glo HiBiT luminescence, no ATP. Potency, µM (titrated, usually from 32.7 µM), hits mostly activators. 1,300 tested, 7.8% active. AID 1963318; also: nearly all actives have a fitted effect of over 55% in size
# FLuc SDR ATP = stabilizes firefly luciferase with ATP present. 1,300 tested, 8.7% active. purified FLuc-C-HiBiT + ATP, HiBiT complementation luminescence. shares compounds with FLuc inh-1. Potency, µM (series often up to 32.7 µM), actives largely listed as activators;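 also: signal reports ligand binding via conformational change of the enzyme rather than luciferase catalysis; nearly all actives have a fitted effect of over 55% in size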
# FLuc inh-2 = inhibitors of firefly luciferase enzymatic activity; Potency, µM (highest dose often 32.7 µM), actives largely listed as inhibitors; purified FLuc-C-HiBiT enzyme, luciferin luminescence; AID 1963320; 1,300 tested, 42% active; shares compounds with FLuc inh-1; also: nearly all actives have a fitted effect of over 70% in size
# Hits are given with their value; - = inactive; ? = inconclusive; . = not tested or not shown. Unless noted, calls follow the shape of the dose curve; as a rule, active = well fitted curve in the direction sought with a large enough effect; inconclusive = small, poorly fitted or top-dose-only effect, or another doubt; inactive = no such curve, though single readings can be large; an effect the other way counts as inactive or inconclusive.
SMILES,HEK cytotox,FLuc inh-1,NIH3T3 tox,NPR1 antag,FLuc SDR no ATP,FLuc SDR ATP,FLuc inh-2
CCOC(=O)[C@@H]1[C@@H](OC(N)=O)C(=O)N(Cc2ccccc2)C12CCN(C(=O)C1CC1)CC2,-,.,?,.,.,.,.
COc1ccc(C(=O)NC2CCN(c3cc(-c4ccc(F)cc4)[nH]n3)CC2)cc1,?,-,-,-,.,.,.
O=C(NCc1ccc(C(F)(F)F)cc1)C1CCCN1C(=O)c1cccc(-c2ccccn2)c1 (stereo not given),?,.,-,.,.,.,.
COc1ccc(OC)c(CNC(=O)c2nnn3c2COC(c2ccc(F)cc2)C3)c1 (stereo not given),?,-,?,-,.,.,.
CC(=O)N1CCC(Cc2noc(-c3ccccc3)n2)C1 (stereo not given),?,-,-,-,.,.,.
Cc1ccc2nc(-c3ccc(NC(=O)COc4ccc(Br)cc4Br)cc3)sc2c1,.,.,.,.,?,?,3.5µM
Cc1cccc(-n2nc(-c3c(C)nc4scc(CC(=O)N5CCCCC5)n4c3=O)cc2C)c1C,-,-,-,-,.,.,.
Cc1nc(CN2CCOc3c(O)cc(-c4nc5ccccc5s4)cc3C2)no1,?,-,-,-,-,-,-
CCCC(=O)N1CCN(c2nc3ccc(F)cc3s2)CC1,.,.,.,.,-,?,11µM
COCC(=O)N1CCC(C(=O)N2CCC(N3Cc4ccccc4C3=O)CC2)CC1,-,.,-,.,.,.,.
CCCNc1cc(N2CCC(CCC(=O)Nc3ccc4c(c3)OCCO4)CC2)ncn1,-,11.2µM,-,?,-,?,9.89µM
Cc1ccc2nc(C3CCCN(Cc4cccc(-c5cccs5)c4)C3)[nH]c(=O)c2c1 (stereo not given),?,-,?,?,.,.,.
Cn1cc(CN2C[C@@H]3C[C@H](C2)c2ccc(NC(=O)c4cccs4)c(=O)n2C3)c2ccccc21,?,-,-,-,.,.,.
C[S+](=O)([O-])N1CCC(c2nnc3n2C(C(=O)NCCc2ccccc2F)CC3)CC1 (stereo not given),-,.,-,.,.,.,.
CN(C)[S+](=O)([O-])c1ccc2c(c1)OCCN(Cc1cccc(F)c1F)C2,?,-,?,-,.,.,.
COc1cccc(CC(=O)Nc2ccc(-c3nc4ccccc4s3)cc2)c1,.,.,.,.,-,-,?
Cn1ncc2c(C(=O)NCc3cccc(Cl)c3)cc(-c3cccc(C(F)(F)F)c3)nc21,-,.,?,.,.,.,.
Cc1cncc(C(=O)N2CCOc3c(O)cc(-c4nc5ccccc5s4)cc3C2)c1,40µM,?,?,-,-,-,-
O=C(NCCc1ccccc1F)c1ccc2oc(-c3ccnc(Cl)c3)nc2c1,-,.,-,.,.,.,.
O=C(c1ccc(Cl)nc1)N1CCCC(C(=O)N2CCC(c3nc4ncccc4[nH]3)C2)C1 (stereo not given),-,.,-,.,.,.,.
O=C(NCCc1cccs1)C1CCN(C(=O)c2ncn3c2COC(c2ccccc2)C3)CC1 (stereo not given),-,7.1µM,-,-,-,?,4.4µM
CN1CCCN(C(=O)Nc2ccc3c(c2)OCCO3)c2ccccc21,-,11µM,?,-,-,?,?
Cc1cc(-c2nc3cc(F)ccc3s2)ccc1N,.,.,.,.,?,?,1.1µM
OCc1ccnc(-c2ccc(-c3ccn[nH]3)cc2)c1,-,10µM,-,5.01µM,-,?,?
Cc1ccc(-c2ncc3c(n2)OCCN(Cc2ccc(F)cc2F)C3=O)cc1,-,3.2µM,?,?,-,-,-
SMILES,HEK cytotox,FLuc inh-1,NIH3T3 tox,NPR1 antag,FLuc SDR no ATP,FLuc SDR ATP,FLuc inh-2
CCOC(=O)c1cccc(NC(=O)CCc2c(C)nc3cc(-c4ccc(Cl)cc4)nn3c2C)c1,.,.,.,.,-,?,8.81µM
Cc1ccc2nc(-c3ccc(NC(=O)COc4c(C)ccc(C)c4C)cc3)sc2c1,.,.,.,.,-,-,?
COc1ccc(-c2cn3cc(C(=O)NCCc4ccccc4)nc3s2)cc1,-,.,-,.,.,.,.
O=C1CCN(CC(O)COCc2ccco2)c2ccccc2CCN1CC1CC1 (stereo not given),-,.,?,.,.,.,.
CCC(C)C(=O)N1CCC2(CCc3nn(Cc4ccccc4)c(=O)n3CC2)CC1 (stereo not given),?,.,-,.,.,.,.
Cn1nc(C2CC2)cc1NC(=O)Cc1ccccc1,?,.,-,.,.,.,.
CC[C@H]1CN(C(=O)c2ccnc(Cl)c2)CC[C@H]1CC(=O)O,-,-,-,-,.,.,.
COc1cccc(CC(=O)NCCn2ccn3nc(-c4ccc(C)cc4C)cc3c2=O)c1,?,11µM,?,-,?,-,?
O=C(Nc1nn(-c2cccc(F)c2)c2cccc(N3CCOCC3)c12)C1CCC1,45µM,7.9µM,?,?,?,-,?
CC(C)NC(=O)c1cc(-c2ccsc2)c2nncn2n1,-,.,-,.,.,.,.
O=C(NCc1ccc(Cl)cc1)C1CCN(C(=O)c2ncn3c2COC(c2ccccc2)C3)CC1 (stereo not given),-,8.9µM,-,-,-,?,3.9µM
CCN1C(=O)CCc2cc(NC(=O)c3ccc(OC(F)(F)F)cc3)ccc21,50.1µM,14.1µM,44.7µM,-,-,-,?
C[C@@H]1C(=O)O[C@H]2[C@H]1CC[C@@]1(C)Cc3sc(Nc4cccnc4)nc3[C@@H](C)[C@H]21,-,0.79µM,-,16µM,1µM,?,0.45µM
CSc1cccc(NC(=O)C2CCCN(c3cnc4nc(C)c(C)nc4c3)C2)c1 (stereo not given),-,-,-,-,.,.,.
COc1ncccc1-c1cc2c(nc1-c1ccccc1)nc(C(=O)NCCN(C)C)n2C,?,-,?,-,.,.,.
Cc1ccc(Cc2cn3cc(-c4ccccc4)nc3s2)cc1,.,.,.,.,?,?,0.44µM
O=C(Nc1ccc2c(c1)OCO2)c1cccc2c1CCN2C(=O)Nc1ccc(F)cc1,?,0.71µM,-,7.1µM,-,0.25µM,0.2µM
COc1ccc(-c2cn3nc(SCC(=O)Nc4ccccc4F)ccc3n2)cc1,.,.,.,.,?,-,?
O=C(C1CCCN1C(=O)C1CCCC1)N1CCC(N2CCOCC2=O)CC1 (stereo not given),-,.,-,.,.,.,.
Cn1ccnc1C(O)c1cc2n(n1)CCN(c1ncnc3nc[nH]c13)C2 (stereo not given),-,-,-,-,-,-,-
CN(c1ccccc1)c1ccc2ncn(C3CC3)c(=O)c2n1,?,1.3µM,?,16µM,18µM,7.2µM,5.7µM
O=C(C1CCC1)N1CCCC(c2noc(COc3ccccc3)n2)C1 (stereo not given),?,-,?,-,.,.,.
CCCn1c(C)c(CC(=O)NC(C)Cn2cccn2)c2c1CC(C)(C)CC2=O (stereo not given),-,-,-,-,.,.,.
COc1cccc(-c2cc3c(=O)n(CCNC(=O)C4CCN(C(C)=O)CC4)ccn3n2)c1,-,14µM,-,-,?,?,?
CSC(=S)Nc1ccc(-c2nc3ccc(C)cc3s2)cc1,.,.,.,.,-,-,2.5µM
Cc1ccc(-c2cc3c(=O)n(CCNC(=O)c4ccco4)ccn3n2)c(C)c1,?,8.9µM,?,-,-,-,?
